Test [1] addresses human Vitamin D Receptor (VDR), VDR (gene 7421) (UniProt P11473). As to the kind of experiment: ATG_VDR_TRANS: Attagene TRANS-FACTORIAL HepG2 Assay for human Vitamin D Receptor (VDR) (AID 2283022; active = hit-call score of the fitted dose curve at least 0.9, where 1 is the maximum). In outline:
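RT-PCR/capillary electrophoresis read-out of reporter mRNA induction in transiently transfected HepG2; 24 h dosing; chimeric NR-Gal4 (TRANS format); gain-of-signal fit against DMSO baseline.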

A short description of test [2]: BSK_3C_SRB: Viability Assessment in the BioMAP Diversity Plus: 3C Assay (AID 2283023).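 Also: fitted both ways against DMSO so a hit may be signal rise or drop.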 The following applies: primary human endothelial cells (HUVEC). In outline:
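HUVEC, 24 h post-dose; 10% TCA fix, 0.1% SRB stain, A560 nm. Bidirectional curve fit vs DMSO negative control.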

Read-out in test [3]: Matrix Metallopeptidase 1 (MMP1), MMP1 (gene 4312)
As to the kind of experiment: BSK_BE3C_MMP1: BioMAP Diversity Plus: BE3C Assay for Matrix Metallopeptidase 1 (MMP1) Biomarker Activity (AID 2283024). The following applies: primary human bronchial epithelial cells; actives raise or lower the signal. In outline:
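Human bronchial epithelial cells (BE3C system) exposed to compound for 24 h; MMP1 then quantified by ELISA. Activity was fitted in both directions relative to DMSO.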

The nature of test [4]: BSK_3C_Vis: BioMAP Diversity Plus: 3C Assay for Morphology Visualization (AID 2283025).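 Also: fitted both ways so gain or loss versus DMSO counts.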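 As to AC50: light microscopy image of cell morphology used as background control.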 Conditions: primary human endothelial cells (HUVEC). In outline:
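Chemicals were added to primary human umbilical vein endothelium, cells were incubated 24 h, and morphology was then visualized by light microscopy. Gain or loss of signal was fitted bidirectionally relative to DMSO.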

Read-out in test [5]: Pselectin, SELP (gene 6403)
As to the kind of experiment: BSK_4H_Pselectin: BioMAP Diversity Plus: 4H Assay for Pselectin Biomarker Activity (AID 2283026). The following applies: primary human endothelial cells (HUVEC); actives raise or lower the signal. In outline: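 ELISA read-out of P-selectin on human umbilical vein endothelium after 24 h of dosing. Values derive from bidirectional fitting relative to DMSO. Parallel SRB protein staining flagged overt cytotoxicity.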

Test [6] in a line: BSK_4H_SRB: Viability Assessment in the BioMAP Diversity Plus: 4H Assay (AID 2283027).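 Also: cells exposed to compound for 24 h before staining.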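 As to AC50: curves fitted both ways versus DMSO so AC50 may be loss or gain.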 The following applies: primary human endothelial cells (HUVEC). In outline:
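Human umbilical vein endothelial cells were dosed with chemical and, after 24 h, fixed with 10% TCA, stained with 0.1% sulforhodamine B, and read at 560 nm to give total protein as a cytotoxicity measure. Bidirectional fitting relative to DMSO control.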

Test [7] is described as follows: BSK_BE3C_SRB: Viability Assessment in the BioMAP Diversity Plus: BE3C Assay (AID 2283028).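 As to AC50: fitted both ways so AC50 may mark signal gain or loss versus DMSO.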 The following applies: primary human bronchial epithelial cells. In outline: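 Primary human bronchial epithelium; chemical dosing, 24 h; 10% TCA fix, 0.1% SRB stain, A560; bidirectional fit vs DMSO baseline.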
Read-out in test [8]: Thrombomodulin, THBD (gene 7056)
As to the kind of experiment: BSK_3C_Thrombomodulin: BioMAP Diversity Plus: 3C Assay for Thrombomodulin Biomarker Activity (AID 2283029). Conditions: primary human endothelial cells (HUVEC); actives raise or lower the signal. In outline:
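Read-out is ELISA of thrombomodulin on human umbilical vein endothelium 24 h after chemical dosing. Gain or loss of signal is scored relative to DMSO. Overt cytotoxicity is checked in parallel cultures by sulforhodamine B staining.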

Read-out in test [9]: Urokinase-type plasminogen activator receptor (uPAR), PLAUR (gene 5329)
As to the kind of experiment: BSK_4H_uPAR: BioMAP Diversity Plus: 4H Assay for Urokinase-type plasminogen activator receptor (uPAR) Biomarker Activity (AID 2283030). Conditions: primary human endothelial cells (HUVEC); actives raise or lower the signal. In outline: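 HUVEC, 24 h post-dose; uPAR by ELISA; bidirectional fit vs DMSO baseline.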

Read-out in test [10]: Vascular endothelial growth factor receptor 2 (Homo sapiens) (UniProt P35968)
As to the kind of experiment: BSK_4H_VEGFRII: BioMAP Diversity Plus: 4H Assay for Vascular endothelial growth factor receptor 2 (VEGFR2) Biomarker Activity (AID 2283031).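 As to AC50: cell-surface VEGFR2 protein level quantified by ELISA.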 Conditions: primary human endothelial cells (HUVEC); actives raise or lower the signal. In outline: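 HUVEC (human primary), 4H system; 24 h post-dose; VEGFRII by ELISA; bidirectional curve fit vs DMSO baseline; gain or loss of signal scored.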

Inconclusive results are not listed. The source holds several records for some structures; these can differ, active in one and inactive in another. The source made the active and inactive calls. The calls were made as follows, unless noted: active = hit-call score of the fitted dose curve at least 0.9, where 1 is the maximum; inactive = score below 0.9.

human Vitamin D Receptor (VDR), VDR (gene 7421), sequence (P11473 whole entry, looked up, the tested form may be a part): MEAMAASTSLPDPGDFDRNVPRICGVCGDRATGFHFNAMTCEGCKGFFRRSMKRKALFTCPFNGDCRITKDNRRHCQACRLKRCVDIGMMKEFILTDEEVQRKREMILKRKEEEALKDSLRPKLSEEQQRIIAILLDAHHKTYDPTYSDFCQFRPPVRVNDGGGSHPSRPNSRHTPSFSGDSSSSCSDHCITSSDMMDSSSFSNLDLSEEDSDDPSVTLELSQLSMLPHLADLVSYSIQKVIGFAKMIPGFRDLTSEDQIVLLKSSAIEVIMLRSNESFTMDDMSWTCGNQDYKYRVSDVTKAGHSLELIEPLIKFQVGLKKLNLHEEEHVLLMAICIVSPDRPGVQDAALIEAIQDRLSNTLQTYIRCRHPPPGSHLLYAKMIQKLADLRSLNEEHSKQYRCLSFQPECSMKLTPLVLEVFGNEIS

Consider `CCCCCCC(=O)O`, for which the outcome in test [1], in [2], in test [3], in test [4], in [5] and in [6] was inactive. The outcome in [7], in [8], in test [9] and in [10] was inactive.

Turning to `C[C@@H]1C[C@H]2[C@@H]3CCC4=CC(=O)C=C[C@]4(C)[C@@]3(F)[C@@H](O)C[C@]2(C)[C@@]1(O)C(=O)COP(=O)(O)O`, the call in [1], in test [2], in [3], in [4], in test [5] and in [6] was inactive. In addition, the outcome in [7], in [8], in [9] and in test [10] was inactive. Further, the AC50 (in general, the concentration at which the activity in the assay is half-maximal) in [3] is 0.1 µM (active).

On to `CCCCC[C@H](O)CC(=O)CCc1ccc(O)c(OC)c1`, for which, in test [1], the compound was called inactive.

As to `CCCOc1sc(C(=O)N2CCC(c3cc(CN)ccc3F)CC2)c(C)c1Br`, in [1], the result was inactive. The AC50 in test [2] is 5 µM (active); in test [3], 11.1 µM (active); in [4], 8.81 µM (active); in test [5] it was 6.2 µM (active); in [6], 5.82 µM (active); in [7], 4.93 µM (active). Further, the AC50 was 4.5 µM (active) in [8], 6.64 µM (active) in [9] and 4.78 µM (active) in test [10].

For the compound `CCCCC(CC)COC(=O)CCCCC(=O)OCc1ccccc1` (stereo not given), the call in test [1], in test [2], in test [3], in test [4], in [5] and in test [6] was inactive. The result in test [7], in [8], in test [9] and in [10] was inactive.

Consider `Oc1cc2ccccc2c2ccccc12`, for which the compound was called inactive in test [1]. The AC50 in [2] was 15.4 µM (active); in test [3], 27.9 µM (active); in [4] it was 13.3 µM (active); in [5], 9.99 µM (active); in test [6], 16.6 µM (active); in test [7], 28.8 µM (active). The values for the AC50 in test [8], in test [9] and in test [10] were 9.55 µM (active), 13.2 µM (active) and 30.1 µM (active), respectively.

On to `CCCCCCCCCCCCCCCS(=O)(=O)Oc1ccccc1`, for which the outcome in [1], in [2], in [3], in test [4], in test [5] and in test [6] was inactive. Moreover, the result in [7], in test [8], in test [9] and in test [10] was inactive.

For the compound `Cc1ccc(S(=O)(=O)O)c(C)c1`, the outcome in test [1] was inactive.

In the case of `CC(C)(C)c1ccc(O)c(C(C)(C)C)c1`, the result in test [1], in test [8] and in test [10] was inactive. For the same compound, the AC50 in [2] was 9.68 µM (active); in test [3] it was 32.4 µM (active); in test [4], 6.71 µM (active); in test [5], 7.52 µM (active); in test [6], 12.4 µM (active); in test [7], 32 µM (active). The AC50 in test [9] was 10.6 µM (active).

In the case of `CC1=C(/C=C/C(C)=C/C=C/C(C)=C/C(=O)O)C(C)(C)CCC1`, the compound was classed as inactive in test [1], in test [2], in test [4], in test [6], in test [7] and in [8]. The result in test [9] and in test [10] was inactive. The AC50 in test [3] was 0.854 µM (active); in test [5], 31.7 µM (active).

With `C=C(C)C(=O)OCCC(F)(F)C(F)(F)C(F)(F)C(F)(F)C(F)(F)C(F)(F)F`, the outcome in test [1], in [2], in test [3], in test [4], in [5] and in test [6] was inactive. Further, the outcome in [7], in test [8], in test [9] and in test [10] was inactive. Also, the AC50 in test [6] was 20 µM (active).

`CCN(CC)CCNc1ccc(CNC=O)c2sc3ccc(OC)cc3c(=O)c12`: the AC50 in test [1] is 1.47 µM (active); in test [2], 17.7 µM (active); in test [3] it was 20 µM (active); in test [4], 14.4 µM (active); in [5], 14.3 µM (active); in test [6], 25.4 µM (active). Besides, the AC50 is 9.57 µM (active) in [9] and 20 µM (active) in test [10]. In addition, the result in test [7] and in [8] was inactive.

Regarding `O=C1OC2(c3ccccc31)c1cc(Br)c(O)c(Br)c1Oc1c2cc(Br)c(O)c1Br`, the outcome in test [1] was inactive.

Consider `Oc1cccc(O)c1`, for which the outcome in [1], in [2], in test [3], in test [4], in test [5] and in [6] was inactive. Moreover, the result in [7], in test [8], in [9] and in [10] was inactive.

For the compound `CCC(C)(C)C1CCC(O)CC1` (stereo not given), the compound was classed as inactive in test [1], in [2], in test [3], in [4], in [5] and in [6]. In addition, the result in test [7], in test [8], in [9] and in test [10] was inactive.

On to `CCc1nn(C2CCCCC2)c2cc(C3(C#N)CCC(C(=O)O)CC3)ccc12` (stereo not given), for which the call in test [1], in [3], in test [7], in test [8] and in test [10] was inactive. The AC50 is 5.08 µM (active) in test [2]; 39 µM (active) in test [4]; 4.25 µM (active) in [5]; 5.87 µM (active) in test [6]; 4.94 µM (active) in test [9].

On to `CC(O)C(=O)O` (stereo not given), for which the outcome in test [1] was inactive.

On to `CC(=O)CC(C)(C)O`, for which the result in test [1], in test [2], in [3], in test [4], in [5] and in [6] was inactive. Also, the outcome in [7], in test [8], in test [9] and in [10] was inactive.

In the case of `Nc1cccc2c(N)cccc12`, the compound was classed as inactive in [1], in test [2], in [3], in test [4], in test [5] and in [6]. For the same compound, the result in test [7], in test [8], in test [9] and in test [10] was inactive.

For `CN1CCC[C@H]1c1cccnc1`, the call in test [1], in [2], in test [3], in test [4], in [5] and in [6] was inactive. Also, the outcome in [7], in test [8], in test [9] and in [10] was inactive.

In the case of `CC#C[C@]1(O)CC[C@H]2[C@@H]3CCC4=CC(=O)CCC4=C3[C@@H](c3ccc(N(C)C)cc3)C[C@@]21C`, the AC50 is 30.5 µM (active) in test [2]; 0.623 µM (active) in test [3]; 29.9 µM (active) in [5]; 29.1 µM (active) in test [6]; 3.97 µM (active) in test [9]. The result in test [4], in test [7], in test [8] and in [10] was inactive.

Source of the values: PubChem BioAssay (EPA / NIEHS).
